In PubChem BioAssay (Tox21):
Results filed as inconclusive are left out. The source made the active and inactive calls. Unless noted, the call rests on the fitted dose curve; in most records, active means well fitted curve in the direction sought with a large enough effect in the repeat runs; inconclusive means weak or mixed curves; inactive means flat fitted curve, though single readings scatter.

How the values were obtained:
[1] = qHTS assay to test for compound auto fluorescence at 535 nm (green) in HEK293 cells (AID 720680)
[2] = qHTS assay to test for compound auto fluorescence at 460 nm (blue) in HEK293 cell free culture (AID 720681)
Procedure, shortened: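 Compounds were added to cell-free DMEM with 10% FBS and fluorescence read directly. The blue channel used 405 nm excitation and 460 nm emission, with triamterene as the reference fluorophore.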

[3] = qHTS assay to test for compound auto fluorescence at 535 nm (green) in HEK293 cell free culture (AID 720682)
Procedure, shortened: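 Each library compound, or DMSO control, is added by pintool to medium alone, comprising DMEM and 10% FBS. Emission at 535 nm following 485 nm excitation is quantified against fluorescein.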

[4] = qHTS assay to test for compound auto fluorescence at 590 nm (red) in HEK293 cell free culture (AID 720683)
Procedure, shortened: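 Cell-free wells of DMEM with 10% FBS received compound, and intrinsic fluorescence was read at excitation/emission 540/590 nm. Values expressed as equivalence to Rose Bengal sodium.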

[5] = qHTS assay to test for compound auto fluorescence at 590 nm (red) in HepG2 cell free culture (AID 720684)
Procedure, shortened: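 Auto fluorescence equivalency versus Rose Bengal sodium, red channel Ex/Em 540/590 nm; compounds in cell-free MEM/10% FBS; DMSO vehicle control.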

[6] = qHTS assay to test for compound auto fluorescence at 460 nm (blue) in HepG2 cell free culture (AID 720685)
Procedure, shortened: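 Cell-free plates of MEM plus 10% FBS received 23 nL compound or DMSO vehicle; blue-channel (405/460 nm) intensity scored against triamterene as reference fluorophore.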

[7] = qHTS assay to test for compound auto fluorescence at 535 nm (green) in HepG2 cell free culture (AID 720686)
[8] = qHTS assay to test for compound auto fluorescence at 460 nm (blue) in HepG2 cells (AID 720687)
Procedure, shortened: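 HepG2 cells in MEM with 10% FBS, attached overnight at 37 C, were exposed to compound or DMSO for 1 hr at 37 C, 5% CO2. Blue fluorescence was read at 405/460 nm, with triamterene as reference fluorophore.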

[9] = target: Glucocorticoid receptor (Homo sapiens) (UniProt P04150); test: qHTS assay to identify small molecule agonists of the glucocorticoid receptor (GR) signaling pathway (AID 720691; active means well fitted activation curve with a large enough effect in the signal ratio in the repeat runs, not every such curve was filed as active; the % refers to the signal ratio)
Glucocorticoid receptor (Homo sapiens), sequence (P04150 whole entry, looked up): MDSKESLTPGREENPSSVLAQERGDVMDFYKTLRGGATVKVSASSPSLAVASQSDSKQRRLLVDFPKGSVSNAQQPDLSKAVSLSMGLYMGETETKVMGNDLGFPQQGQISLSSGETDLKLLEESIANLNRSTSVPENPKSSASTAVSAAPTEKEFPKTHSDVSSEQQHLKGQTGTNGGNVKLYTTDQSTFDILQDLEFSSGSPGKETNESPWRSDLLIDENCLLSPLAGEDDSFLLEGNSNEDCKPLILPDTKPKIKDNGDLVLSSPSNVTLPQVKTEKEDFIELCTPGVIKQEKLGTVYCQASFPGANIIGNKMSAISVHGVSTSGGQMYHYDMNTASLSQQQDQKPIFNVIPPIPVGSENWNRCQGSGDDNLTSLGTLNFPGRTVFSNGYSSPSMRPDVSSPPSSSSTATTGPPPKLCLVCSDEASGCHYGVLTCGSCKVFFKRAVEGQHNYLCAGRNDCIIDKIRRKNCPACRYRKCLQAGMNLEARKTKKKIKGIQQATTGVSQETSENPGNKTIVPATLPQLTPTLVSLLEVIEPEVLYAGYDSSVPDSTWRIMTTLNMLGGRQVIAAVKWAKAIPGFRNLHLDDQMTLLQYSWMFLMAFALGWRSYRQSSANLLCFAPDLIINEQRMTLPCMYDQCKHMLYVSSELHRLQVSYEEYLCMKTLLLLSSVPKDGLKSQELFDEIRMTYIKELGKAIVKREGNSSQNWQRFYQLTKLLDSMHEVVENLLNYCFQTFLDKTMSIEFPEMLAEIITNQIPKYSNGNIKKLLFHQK
Procedure, shortened: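 HeLa GR-bla reporter line; cells pre-incubated 4 h, compound in DMSO 18 h at 37 C; LiveBLAzer B/G FRET substrate 2 h RT; fluorescence intensity read-out.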

[10] = target: Glucocorticoid receptor (Homo sapiens) (UniProt P04150); test: qHTS assay to identify small molecule antagonists of the glucocorticoid receptor (GR) signaling pathway (AID 720692; active means well fitted inhibition curve with a large enough effect in the signal ratio in the repeat runs, not every such curve was filed as active; the % refers to the signal ratio)
Procedure, shortened: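 Read-out: beta-lactamase FRET substrate fluorescence, 2 h at room temperature, in HeLa cells stably carrying a GRE-driven bla reporter. Compounds were co-incubated with 5 nM dexamethasone agonist (final) for 18 h at 37 C.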
On the % scale 0 is the no-effect control and ±100 the full control effect.

O=C(O)/C=C/c1ccccc1
inactive: outcome [1] | outcome [2] | outcome [3] | outcome [4] | outcome [5] | outcome [6] | outcome [7] | outcome [8] | Potency [9] | outcome [10]

CN[C@@H]1[C@@H](O)[C@@H](O[C@@H]2[C@H](O)[C@H](O[C@H]3OC(CN)=CC[C@H]3N)[C@@H](N)C[C@H]2N)OCC1(C)O (stereo not given in full)
inactive: outcome [1] | outcome [2] | outcome [3] | outcome [4] | outcome [5] | outcome [6] | outcome [7] | outcome [8] | Potency [9] | outcome [10]

CCCCCCCCCOCC1CO1 (stereo not given)
inactive: outcome [1] | outcome [2] | outcome [3] | outcome [4] | outcome [5] | outcome [6] | outcome [7] | outcome [8] | Potency [9] | outcome [10]

NC(=O)NC(=O)Cc1ccccc1
inactive: outcome [1] | outcome [2] | outcome [3] | outcome [4] | outcome [5] | outcome [6] | outcome [7] | outcome [8] | Potency [9] | outcome [10]

O=C(O)C(=O)Nc1cccc(-c2nn[nH]n2)c1
inactive: outcome [1] | outcome [2] | outcome [3] | outcome [4] | outcome [5] | outcome [6] | outcome [7] | outcome [8] | Potency [9] | outcome [10]

CCCCCCCC/C=C\CCCCCCCC(=O)OC[C@@H](O)[C@H]1OC[C@H](O)[C@H]1O
inactive: outcome [1] | outcome [2] | outcome [3] | outcome [4] | outcome [5] | outcome [6] | outcome [7] | outcome [8] | Potency [9] | outcome [10]

O=C1CC[C@H](C(=O)N2CCCCC2)N1
inactive: outcome [1] | outcome [2] | outcome [3] | outcome [4] | outcome [5] | outcome [6] | outcome [7] | outcome [8] | Potency [9] | outcome [10]

CCCO
inactive: outcome [1] | outcome [2] | outcome [3] | outcome [4] | outcome [5] | outcome [6] | outcome [7] | outcome [8] | Potency [9] | outcome [10]

O=S(=O)(O)CCO
inactive: outcome [1] | outcome [2] | outcome [3] | outcome [4] | outcome [5] | outcome [6] | outcome [7] | outcome [8] | Potency [9] | outcome [10]

COCCOCCOCCOC
inactive: outcome [1] | outcome [2] | outcome [3] | outcome [4] | outcome [5] | outcome [6] | outcome [7] | outcome [8] | Potency [9] | outcome [10]

CC(C)COC(=O)COc1ccc(Cl)cc1Cl
inactive: outcome [1] | outcome [2] | outcome [3] | outcome [4] | outcome [5] | outcome [6] | outcome [7] | outcome [8] | Potency [9] | outcome [10]

C1CCN2C[C@@H]3C[C@@H](CN4CCCC[C@@H]34)[C@H]2C1
inactive: fluorescence, % of fluorescein [1] -0.0731% [at 18.6 µM] | fluorescence, % of fluorescent control [2] 0.0698% [at 18.6 µM] | activity change [3] -0.022% [at 18.6 µM] | fluorescence, % of fluorescent control [4] 0.165% [at 18.6 µM] | fluorescence, % of Rose Bengal [5] -0.0423% [at 18.6 µM] | fluorescence, % of fluorescent control [6] 0.101% [at 18.6 µM] | fluorescence, % of fluorescein control [7] 0.104% [at 18.6 µM] | fluorescence, % of fluorescent control [8] -0.0841% [at 18.6 µM] | Potency [9] | outcome [10]

C=COCCOCCOC=C
inactive: outcome [1] | outcome [2] | outcome [3] | outcome [4] | outcome [5] | outcome [6] | outcome [7] | outcome [8] | Potency [9] | outcome [10]

Oc1ccccc1Cc1ccccc1O
inactive: outcome [1] | outcome [2] | outcome [3] | outcome [4] | outcome [5] | outcome [6] | outcome [7] | outcome [8] | Potency [9] | outcome [10]

Cc1cccc(NC(=S)N(C)C)c1
inactive: outcome [1] | outcome [2] | outcome [3] | outcome [4] | outcome [5] | outcome [6] | outcome [7] | outcome [8] | Potency [9] | outcome [10]

Cc1ccccc1OCC1CO1 (stereo not given)
inactive: outcome [1] | outcome [2] | outcome [3] | outcome [4] | outcome [5] | outcome [6] | outcome [7] | outcome [8] | Potency [9] | outcome [10]

C/C=C(\C)C(=O)OCC/C=C\CC
inactive: outcome [1] | outcome [2] | outcome [3] | outcome [4] | outcome [5] | outcome [6] | outcome [7] | outcome [8] | Potency [9] | outcome [10]

CC(C)(c1ccc(Oc2ccc3c(c2)C(=O)OC3=O)cc1)c1ccc(Oc2ccc3c(c2)C(=O)OC3=O)cc1
inactive: outcome [1] | outcome [2] | outcome [3] | outcome [4] | outcome [5] | outcome [6] | outcome [7] | outcome [8] | Potency [9] | outcome [10]

NS(=O)(=O)c1ccc(Cl)c(S(N)(=O)=O)c1
inactive: outcome [1] | outcome [2] | outcome [3] | outcome [4] | outcome [5] | outcome [6] | outcome [7] | outcome [8] | Potency [9] | outcome [10]

CCCCCCCCCCCCC1CO1 (stereo not given)
inactive: outcome [1] | outcome [2] | outcome [3] | outcome [4] | outcome [5] | outcome [6] | outcome [7] | outcome [8] | Potency [9] | outcome [10]

Cc1ccc2c(c1)c1c3n2CCNC3CCC1 (stereo not given)
inactive: outcome [1] | outcome [2] | outcome [3] | outcome [4] | outcome [5] | outcome [6] | outcome [7] | outcome [8] | Potency [9] | outcome [10]
